High-throughput results deposited in PubChem by The Scripps Research Institute Molecular Screening Center.
Most compounds without a hit are left out; they make up all but 5.7% or so of the library.
hgDAF-12 ag – agonists of H. glycines DAF-12 nuclear receptor. activation, % at 6.8 µM. hit rate 1.8% among 370,000. HEK293 GAL4-hgDAF12 UAS-luciferase reporter, agonist luminescence; normalized to butyrate control;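 active = activation above a cutoff set at the mean of all screened compounds plus 3 SD, cut at about 10% in these data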
ssDAF-12 act – activates DAF-12 receptor from parasite S. stercoralis. activation, % at 6.8 µM. HEK293 ssDAF-12/GRIP1 lit1-tk-luc reporter, luminescence; % of 3 µM dafachronic acid response. hit rate 1% among 370,000;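 active = activation above the mean over all tested compounds plus 3 SD, cut at about 0.9% in these data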
AHR act – activators of human aryl hydrocarbon receptor; P35869; AHR-responsive luciferase reporter cells, luminescence; activation, % at 5 µM; hit rate 2.5% among 320,000; in the data active = activation above about 47%
Target sequence (P35869 whole entry, looked up): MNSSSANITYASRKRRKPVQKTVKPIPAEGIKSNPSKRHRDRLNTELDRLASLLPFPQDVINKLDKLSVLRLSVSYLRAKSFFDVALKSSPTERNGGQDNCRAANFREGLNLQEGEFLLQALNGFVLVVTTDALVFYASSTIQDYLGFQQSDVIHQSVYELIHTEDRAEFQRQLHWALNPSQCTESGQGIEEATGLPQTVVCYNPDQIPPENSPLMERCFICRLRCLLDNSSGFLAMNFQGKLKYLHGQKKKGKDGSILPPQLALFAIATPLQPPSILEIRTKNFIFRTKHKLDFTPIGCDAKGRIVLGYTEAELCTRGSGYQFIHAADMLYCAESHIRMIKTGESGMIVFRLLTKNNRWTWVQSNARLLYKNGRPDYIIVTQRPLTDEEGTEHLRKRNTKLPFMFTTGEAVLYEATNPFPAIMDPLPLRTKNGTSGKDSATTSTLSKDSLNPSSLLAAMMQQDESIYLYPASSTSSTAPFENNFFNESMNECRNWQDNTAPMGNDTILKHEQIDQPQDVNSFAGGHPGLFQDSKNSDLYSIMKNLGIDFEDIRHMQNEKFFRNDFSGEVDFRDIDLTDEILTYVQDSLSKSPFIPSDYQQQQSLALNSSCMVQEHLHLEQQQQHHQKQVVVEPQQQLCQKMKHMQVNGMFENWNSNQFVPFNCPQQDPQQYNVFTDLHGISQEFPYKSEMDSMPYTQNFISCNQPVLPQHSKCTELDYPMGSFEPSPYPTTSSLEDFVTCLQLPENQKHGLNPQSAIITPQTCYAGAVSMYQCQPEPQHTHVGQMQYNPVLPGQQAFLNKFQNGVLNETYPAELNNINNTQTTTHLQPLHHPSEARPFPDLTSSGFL
DAX1 inh-1 – NR0B1 (DAX1) inhibition; P51843; inhibition, % at 6.75 µM; hit rate 0.99% among 340,000; AID 504766; HEK293 Gal4-DAX1 luciferase reporter, luminescence;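 active = inhibition above the mean over all tested compounds plus 3 SD, cut at about 4.2% in these data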;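 also: inhibition shows as a rise in luminescence from relieved DAX1 repression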
hcDAF-12 act – activators of H. contortus DAF-12 nuclear receptor; HEK293 hcDAF-12 lit1-tk-luc reporter, luminescence; 0% DMSO, 100% Δ7-dafachronic acid; activation, % at 6.8 µM; hit rate 1.4% among 370,000; AID 652067;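 active = activation above the mean of all tested compounds plus 3 SD, cut at about 5.5% in these data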
DAX1 inh-2 – blocks DAX1 repression of SF-1 activated StAR promoter; inhibition, % at 6.8 µM; hit rate 1.1% among 370,000; HEK293T StAR-luciferase reporter, SF-1/DAX-1 repression relief;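 active = inhibition above the mean over all tested compounds plus 3 SD, cut at about 3.6% in these data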;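 also: higher inhibition means more luminescence from relief of DAX-1 repression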
Of the large screens only hits and unclear results are named; the others gave an inactive call.

CNc1ccc(/C=C/C(=O)c2cccc3ccccc23)cc1[N+](=O)[O-]	none
COc1ccc(/C=C2\Oc3cc(OCC(=O)N4CCC[C@H]4C(=O)O)ccc3C2=O)c(OC)c1	DAX1 inh-1 6.7 (no result: hgDAF-12 ag, ssDAF-12 act, hcDAF-12 act, DAX1 inh-2)
O=c1c(Cc2ccccc2)c(O)ccn1Cc1ccco1	none
COc1cc2c(cc1NC(=O)c1ccc(C)c([N+](=O)[O-])c1)oc1ccccc12	none
CC(C)[C@H](NC(=O)c1ccc(Cl)c(Cl)c1)C(=O)N1CCC[C@H]1C(=O)NCc1ccccc1	none (no result: AHR act, DAX1 inh-1)
Cc1ccnc(NC(=O)c2ccc3[nH]c(=O)c(=O)[nH]c3c2)c1	ssDAF-12 act 3.3
CCCc1cc(=O)[nH]c(SCCN2C(=O)c3ccccc3C2=O)n1	DAX1 inh-1 5.5
CC1CN(CC(O)COC(c2ccc(Cl)cc2)c2ccc(Cl)cc2)CC(C)O1 (stereo not drawn)	none
O=C(NCCc1ccccc1)Nc1ccc(Cl)cc1	hgDAF-12 ag 12.9
O=C(O)c1ccc(/C=N\Nc2ccccn2)cc1	hcDAF-12 act 6.5
Clc1ccc(NC2(c3nnnn3C3CCCCC3)CCCCC2)cc1	DAX1 inh-1 4.7
Cc1ccc(NC(=O)Nc2cccc(C)n2)c(C)c1	AHR act 56.3
Cc1ccc(NC(=O)c2ccc3[nH]c(=O)c(=O)[nH]c3c2)nc1	none
O=C(CC(Nc1ccccc1Cl)C(=O)OCC(=O)c1cccs1)c1ccccc1 (stereo not drawn)	none
CC(C)(C)n1nc2c(c1NC(=O)c1ccc(Cl)c([N+](=O)[O-])c1)CS(=O)(=O)C2	none
CCOc1ccccc1NC(=O)c1cccc(NC(=O)C2CCCC2)c1	AHR act 59.9
N#C/C(=N/Nc1ccc(OC(F)(F)F)cc1)C(N)=S	AHR act 54.1
Cc1ccc(-c2nc3sc4c(c3c(=O)n2N)CCCC4)cc1	hgDAF-12 ag 12.0, hcDAF-12 act 5.8
Cc1nn(Cc2c(F)c(F)c(F)c(F)c2F)c(C)c1NC(=O)c1ccc(COc2cc(Cl)ccc2Cl)cc1	ssDAF-12 act 3.4
CC(C)CNc1cccc2c1S(=O)(=O)N[C@@H](Cc1ccccc1)CO2	none (no result: AHR act, DAX1 inh-1)
CCOc1ccccc1C=C1CCc2ccccc2C1=O	none (no result: AHR act)
Cc1cc(OCCCCCn2ccnc2)cc(C)c1Cl	AHR act 55
CC1CC(C)CN(CCCNS(=O)(=O)c2cc3c(cc2Br)CCN3C(=O)C2CC2)C1 (stereo not drawn)	none (no result: AHR act, DAX1 inh-1)
Cc1ccc(CNc2ccc(N3C(=O)CCCC3=O)cc2[N+](=O)[O-])cc1	none
CS(=O)(=O)NN1C(=O)c2ccccc2NC1c1c[nH]c2ccccc12 (stereo not drawn)	hcDAF-12 act 6.2
Cc1cc(C(=O)COC(=O)C2=COCCO2)c(C)n1-c1ccc2c(c1)OCO2	none
Cc1nc(=S)n(-c2ccccc2)[nH]1	none
O=C(Nc1ccccc1)N1c2ccccc2SC1c1ccco1 (stereo not drawn)	none (no result: AHR act, DAX1 inh-1)
C[C@@H]1CN([C@@H](C)CO)C(=O)CCCn2cc(nn2)CO[C@H]1CN(C)C(=O)Nc1ccc(C(C)(C)C)cc1	none (no result: AHR act, DAX1 inh-1)
Cc1csc2ncc(C(=O)Nc3ccc(C(F)(F)F)cc3)c(=O)n12	AHR act 58
O=C(Nc1nccs1)c1ccc(-c2ccc(Cl)cc2Cl)o1	none
O=C(NC(Nc1nc2ccccc2s1)(C(F)(F)F)C(F)(F)F)c1ccccc1	none
COc1ccc(CNC(=O)C2CCN(C(=O)c3csc(Nc4ccc(C)cc4)n3)CC2)cc1	none
COC(=O)C(C)Sc1nc2c([nH]c3ccccc32)c(=O)n1C (stereo not drawn)	none
Oc1ccc(/C=N/N2CCOCC2)c(O)c1O	DAX1 inh-1 6.2
O=C(COC(=O)CN1C(=O)NC2(CCCCC2)C1=O)Nc1cc(F)ccc1F	none
COc1ccc(-n2c(N)c(C#N)c3ccc([N+](=O)[O-])cc3c2=O)cc1	none
